Measured values: PubChem BioAssay (Tox21)
Several values for one entry are separate records, joined by “and”; a condition that tells them apart may be missing. Identical values can stand only once. Results filed as inconclusive are left out. A call without a number means that no potency is given here. Some structures have more than one record in an assay (separate samples or runs), and their calls can disagree. Activity calls are given as the source filed them. Unless noted, the call rests on the fitted dose curve; in most records, active means well fitted curve in the direction sought with a large enough effect in the repeat runs; inconclusive means weak or mixed curves; inactive means no such curve, though single readings can be large; an effect the other way counts as inactive or inconclusive.

Tests used:
[1] = target: Thyrotropin receptor (Homo sapiens) (UniProt P16473); test: qHTS assay to identify small molecule antagonists of the thyroid stimulating hormone receptor (TSHR) signaling pathway (AID 1259385; calls by dose curve; further: nearly all actives have a fitted effect of over 20% in size; further: potency means the concentration at half of the fitted maximal effect)
Sequence of Thyrotropin receptor (Homo sapiens) (P16473 whole entry, looked up): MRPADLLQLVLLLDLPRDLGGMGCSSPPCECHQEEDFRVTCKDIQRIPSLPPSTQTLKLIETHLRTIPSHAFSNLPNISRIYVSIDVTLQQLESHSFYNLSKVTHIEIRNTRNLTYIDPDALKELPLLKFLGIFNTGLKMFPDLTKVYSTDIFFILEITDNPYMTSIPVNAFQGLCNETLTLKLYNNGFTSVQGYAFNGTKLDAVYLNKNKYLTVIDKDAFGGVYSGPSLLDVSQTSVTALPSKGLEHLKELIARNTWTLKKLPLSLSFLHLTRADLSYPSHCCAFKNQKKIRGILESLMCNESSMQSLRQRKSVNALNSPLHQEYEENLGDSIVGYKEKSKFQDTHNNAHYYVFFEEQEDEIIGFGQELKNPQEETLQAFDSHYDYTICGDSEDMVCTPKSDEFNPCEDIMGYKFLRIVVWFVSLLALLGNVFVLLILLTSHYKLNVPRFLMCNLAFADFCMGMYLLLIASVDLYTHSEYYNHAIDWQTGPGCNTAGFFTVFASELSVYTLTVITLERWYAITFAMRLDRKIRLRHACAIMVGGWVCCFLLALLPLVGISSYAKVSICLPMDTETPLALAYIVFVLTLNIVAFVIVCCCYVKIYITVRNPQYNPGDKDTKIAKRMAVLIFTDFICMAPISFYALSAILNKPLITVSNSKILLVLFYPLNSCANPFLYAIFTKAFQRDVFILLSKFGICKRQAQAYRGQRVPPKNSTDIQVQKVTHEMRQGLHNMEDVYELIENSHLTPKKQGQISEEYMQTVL
Procedure, shortened: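 TSHR-HEK293 cells were plated and held 18 h at 37C/5% CO2, then given compound plus Ro20-1724 and stimulated with TSH at 1.5 ng/mL final. After 30 min at room temperature, cAMP was detected with cAMP-d2/anti-cAMP-cryptate (1 h) by fluorescence.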

[2] = qHTS assay to identify small molecule agonists of the estrogen receptor alpha (ER-alpha) signaling pathway in the presence of an antagonist - cell viability counter screen (AID 1259386);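 further: cells exposed to compounds for 22 h at 37 °C before the viability read; nearly all actives have a fitted effect of over 30% in size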; further: potency means the concentration at half of the fitted maximal effect
Procedure, shortened: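 Read-out: CellTiter-Fluor fluorescence after 1hr reagent incubation, measured in the same wells as the luciferase readout. VM7Luc4E2 cells were exposed to 15 compound concentrations with 10.0nM ICI-182,780 for 22hr at 37C.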

[3] = target: Progesterone receptor (Homo sapiens) (UniProt P06401); test: qHTS assay to identify small molecule agonists of the progesterone receptor (PR) signaling pathway (AID 1346784; calls by dose curve; further: nearly all actives have a fitted effect of over 30% in size)
Sequence of Progesterone receptor (Homo sapiens) (P06401 whole entry, looked up): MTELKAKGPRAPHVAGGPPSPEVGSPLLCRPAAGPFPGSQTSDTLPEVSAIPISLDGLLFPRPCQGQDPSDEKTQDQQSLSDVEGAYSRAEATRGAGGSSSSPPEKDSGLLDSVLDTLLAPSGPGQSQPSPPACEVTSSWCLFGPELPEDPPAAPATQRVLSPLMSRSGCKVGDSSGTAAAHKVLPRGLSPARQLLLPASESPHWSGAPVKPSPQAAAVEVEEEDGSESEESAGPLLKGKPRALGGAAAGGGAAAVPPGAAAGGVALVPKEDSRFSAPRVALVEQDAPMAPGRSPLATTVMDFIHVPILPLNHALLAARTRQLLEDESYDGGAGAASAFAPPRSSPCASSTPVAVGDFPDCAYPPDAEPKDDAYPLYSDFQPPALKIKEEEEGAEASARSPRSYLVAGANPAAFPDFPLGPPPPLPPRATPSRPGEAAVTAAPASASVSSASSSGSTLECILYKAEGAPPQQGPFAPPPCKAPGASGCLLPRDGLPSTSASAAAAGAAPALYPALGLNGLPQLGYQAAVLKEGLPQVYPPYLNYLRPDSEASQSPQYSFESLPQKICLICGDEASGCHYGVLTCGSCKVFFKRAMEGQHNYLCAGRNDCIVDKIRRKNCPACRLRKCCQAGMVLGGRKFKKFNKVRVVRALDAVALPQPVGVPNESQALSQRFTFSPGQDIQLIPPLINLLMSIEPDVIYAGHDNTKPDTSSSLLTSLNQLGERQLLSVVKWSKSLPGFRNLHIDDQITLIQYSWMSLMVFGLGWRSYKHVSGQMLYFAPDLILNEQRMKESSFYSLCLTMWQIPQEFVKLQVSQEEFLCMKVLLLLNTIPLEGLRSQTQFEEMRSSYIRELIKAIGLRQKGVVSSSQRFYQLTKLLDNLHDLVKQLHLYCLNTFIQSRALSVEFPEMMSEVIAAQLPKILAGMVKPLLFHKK
Procedure, shortened: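 Using charcoal-stripped serum (2%) to limit endogenous steroids, PR-UAS-bla HEK 293T cells received compounds for 16 hr at 37C after 6 hr plating; beta-lactamase FRET fluorescence was recorded following 2 hr substrate loading at room temperature.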

[4] = target: Progesterone receptor (Homo sapiens) (UniProt P06401); test: qHTS assay to identify small molecule antagonists of the progesterone receptor (PR) signaling pathway (AID 1346795; active means well fitted inhibition curve with a large enough effect in the signal ratio in the repeat runs, not every such curve was filed as active; the % refers to the signal ratio; further: potency means the concentration at half of the fitted maximal effect)
Procedure, shortened: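 Inhibition of R5020-induced (1 nM final) beta-lactamase reporter signal in PR-UAS-bla HEK293T cells was scored by FRET fluorescence after overnight (16 hr) compound treatment.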

[5] = qHTS assay to identify small molecule antagonists of the progesterone receptor (PR) signaling pathway - cell viability counter screen (AID 1346798); further: nearly all actives have a fitted effect of over 50% in size; further: potency means the concentration at half of the fitted maximal effect
Procedure, shortened: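 ATP content as viability readout: CellTiter-Glo luminescence, 30 min room temperature, in PR-UAS-bla HEK293T cells after 16 hr compound/R5020 treatment at 37C and 5% CO2.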

[6] = qHTS assay to identify small molecule agonists of the progesterone receptor (PR) signaling pathway - cell viability counter screen (AID 1346799; calls by dose curve; further: nearly all actives have a fitted effect of over 45% in size; further: potency means the concentration at half of the fitted maximal effect)
Procedure, shortened: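 Cytotoxicity in PR-bla HEK293T cells: 16 h compound, 37C; CellTiter-Glo added post-FRET read; luminescence after 30 min RT.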

[7] = qHTS assay to identify small molecule antagonists of the TGF-beta/Smad signaling pathway - cell viability counter screen (AID 1346824); further: nearly all actives have a fitted effect of over 50% in size; further: potency means the concentration at half of the fitted maximal effect
Procedure, shortened: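 SBE-bla HEK 293T cells were plated overnight at 37 C, then given compounds in DMSO plus TGF-beta1 (added as 0.25 ng/mL solution) for 5 hr. After the bla read, CellTiter-Glo was added to the same wells and luminescence read after 30 min at room temperature.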

[8] = qHTS assay to identify small molecule agonists of the TGF-beta/Smad signaling pathway - cell viability counter screen (AID 1346829); further: nearly all actives have a fitted effect of over 45% in size; further: potency means the concentration at half of the fitted maximal effect
Procedure, shortened: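 Same-well cytotoxicity: CellTiter-Glo added after the 2 hr room-temperature beta-lactamase substrate step, luminescence measured 30 min later; cells had 5 hr of compound at 37 C.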

[9] = qHTS assay to identify small molecule agonists of the TGF-beta/Smad signaling pathway (AID 1346859; active means well fitted activation curve with a large enough effect in the signal ratio in the repeat runs, not every such curve was filed as active; the % refers to the signal ratio; further: series mostly up to about 77 µM)
Procedure, shortened: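 Stable Smad binding element-beta-lactamase HEK 293T cells; 5 hr compound exposure at 37 C under 5% CO2; 2 hr room-temperature substrate step; fluorescence excited at 405 nm, collected at 460 nm and 530 nm.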

[10] = Human pregnane X receptor (PXR) small molecule agonists, qHTS cell viability counter screen (AID 1346977); further: nearly all actives have a fitted effect of over 50% in size; further: potency means the concentration at half of the fitted maximal effect
Procedure, shortened: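 Readout is CellTiter-Fluor fluorescence from PXR-Luc HepG2 cells. Plated cells rested 5hr, then were treated with compounds for 24hr at 37C and 5% CO2, with reagent present during the last hour.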

[11] = Caspase-3/7 induction in HepG2 cells by small molecules, qHTS assay (AID 1346978); further: nearly all actives have a fitted effect of over 15% in size; further: potency means the concentration at half of the fitted maximal effect
Procedure, shortened: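 Wild-type HepG2 cells (2,000/well) were settled 5 h at 37 C, 5% CO2, then exposed to compounds in DMSO for 17 h. Caspase-3/7 activity was read by luminescence 30 min after adding Caspase-Glo 3/7 reagent at room temperature.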

[12] = Caspase-3/7 induction in CHO-K1 cells by small molecules, qHTS cell viability counter screen (AID 1346979); further: nearly all actives have a fitted effect of over 35% in size; further: potency means the concentration at half of the fitted maximal effect
Procedure, shortened: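 To flag cytotoxic compounds, treated CHO-K1 wild-type cells were given CellTiter-Fluor at 16hr and read fluorescently after 1hr at 37C; the caspase-3/7 luminescence was measured in these same wells.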

[13] = Caspase-3/7 induction in CHO-K1 cells by small molecules, qHTS assay (AID 1346980); further: nearly all actives have a fitted effect of over 15% in size
Procedure, shortened: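 Wild-type cells were seeded at 1,500 per well and settled 5 hr at 37 C, 5% CO2, then exposed to DMSO-dissolved compounds for 17 hr. Caspase-Glo 3/7 reagent was added, and luminescence was read after 30min at room temperature.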

[14] = Caspase-3/7 induction in HepG2 cells by small molecules, qHTS cell viability counter screen (AID 1346981); further: nearly all actives have a fitted effect of over 30% in size; further: potency means the concentration at half of the fitted maximal effect
Procedure, shortened: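 Fluorescence read-out of live-cell protease activity (CellTiter-Fluor) after 1 hr with reagent. This was measured in the same wells as the caspase-3/7 luminescence, on HepG2 cells exposed to DMSO-dissolved compounds for 16 hr at 37 C.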

[15] = target: Nuclear receptor subfamily 1 group I member 2 (Homo sapiens) (UniProt O75469); test: Human pregnane X receptor (PXR) small molecule agonists, qHTS assay (AID 1346982); further: nearly all actives have a fitted effect of over 35% in size; further: potency means the concentration at half of the fitted maximal effect
Sequence of Nuclear receptor subfamily 1 group I member 2 (Homo sapiens) (O75469 whole entry, looked up): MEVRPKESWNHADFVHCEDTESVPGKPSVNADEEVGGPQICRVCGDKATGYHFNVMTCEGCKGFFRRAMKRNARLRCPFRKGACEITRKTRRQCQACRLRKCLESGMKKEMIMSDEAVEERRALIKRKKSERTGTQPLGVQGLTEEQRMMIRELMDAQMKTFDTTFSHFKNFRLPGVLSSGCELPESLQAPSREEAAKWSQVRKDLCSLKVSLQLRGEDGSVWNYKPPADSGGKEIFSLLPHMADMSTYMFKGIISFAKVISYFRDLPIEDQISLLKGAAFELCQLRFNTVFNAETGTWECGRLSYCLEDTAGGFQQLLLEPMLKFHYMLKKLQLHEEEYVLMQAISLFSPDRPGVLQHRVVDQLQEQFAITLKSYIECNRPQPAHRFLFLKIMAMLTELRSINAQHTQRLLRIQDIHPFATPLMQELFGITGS
Procedure, shortened: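 HepG2 PXR-Luc reporter line, 5% charcoal-stripped FBS; 5 hr pre-incubation, compound (DMSO) 24 hr at 37 C/5% CO2; ONE-Glo 30 min RT; luminescence read-out.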

[16] = target: Thyrotropin-releasing hormone receptor (Homo sapiens) (UniProt P34981); test: qHTS assay to identify small molecule antagonists of the thyrotropin-releasing hormone receptor (TRHR) signaling pathway (AID 1346877; active means well fitted inhibition curve with a large enough effect in the repeat runs, not every such curve was filed as active; further: series mostly up to about 51 µM)
Sequence of Thyrotropin-releasing hormone receptor (Homo sapiens) (P34981 whole entry, looked up): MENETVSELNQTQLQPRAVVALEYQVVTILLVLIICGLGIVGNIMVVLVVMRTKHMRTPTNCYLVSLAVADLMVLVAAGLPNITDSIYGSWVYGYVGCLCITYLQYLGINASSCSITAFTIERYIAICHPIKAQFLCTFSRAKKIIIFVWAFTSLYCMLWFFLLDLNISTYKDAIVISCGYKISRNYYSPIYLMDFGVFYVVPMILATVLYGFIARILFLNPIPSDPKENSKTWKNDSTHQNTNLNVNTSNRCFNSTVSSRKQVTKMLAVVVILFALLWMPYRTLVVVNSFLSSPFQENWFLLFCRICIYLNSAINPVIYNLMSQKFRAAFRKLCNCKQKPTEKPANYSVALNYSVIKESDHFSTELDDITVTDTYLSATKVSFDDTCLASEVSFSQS
Procedure, shortened: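 HEK293/TRHR cells, 18 h, 37 °C; Ca2+ dye 2 h; cpd 5 min RT; TRH 1 nM final; fluorescence read 3 min, 1 s intervals; 15 concs, triplicate.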

[17] = target: Thyrotropin-releasing hormone receptor (Homo sapiens) (UniProt P34981); test: qHTS assay to identify small molecule agonists of the thyrotropin-releasing hormone receptor (TRHR) signaling pathway (AID 1346891; calls by dose curve;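 further: HEK293 cells expressing TRHR with calcium dye readout; series mostly up to about 58 µM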)
Procedure, shortened: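 In 1536-format, 1500 TRHR-Hek293 cells per well grew 18 h, took up calcium dye for 2 h at 37 °C, received compound, and were read kinetically; 15-point titrations, triplicates.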

[18] = target: Nuclear receptor subfamily 1 group I member 2 (Rattus norvegicus) (UniProt Q9R1A7); test: Rat pregnane X receptor (rPXR) activation by small molecules, qHTS assay (AID 1346983); details: rPXR luciferase reporter cells, One-Glo luminescence, 24 h; max activation: stronger effect = higher value; further: nearly all actives have a fitted effect of over 20% in size
Sequence of Nuclear receptor subfamily 1 group I member 2 (Rattus norvegicus) (Q9R1A7 whole entry, looked up): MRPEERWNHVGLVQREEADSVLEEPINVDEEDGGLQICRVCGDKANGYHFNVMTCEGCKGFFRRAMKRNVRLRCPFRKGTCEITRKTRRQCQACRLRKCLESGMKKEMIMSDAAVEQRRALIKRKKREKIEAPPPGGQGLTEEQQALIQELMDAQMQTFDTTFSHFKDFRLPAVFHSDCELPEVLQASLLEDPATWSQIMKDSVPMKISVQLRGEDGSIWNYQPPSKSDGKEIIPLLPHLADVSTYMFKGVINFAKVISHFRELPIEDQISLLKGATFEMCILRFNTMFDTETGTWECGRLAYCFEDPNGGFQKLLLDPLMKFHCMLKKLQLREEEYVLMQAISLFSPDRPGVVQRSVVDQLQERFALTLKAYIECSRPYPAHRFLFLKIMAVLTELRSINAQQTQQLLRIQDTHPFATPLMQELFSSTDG
Procedure, shortened: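 Cell-based rPXR luciferase reporter assay, 2,000 cells per well, rested 5hr at 37 C before compound addition in DMSO, then 24 hr at 37 C. One-Glo reagent was added and luminescence read after 30 min at room temperature.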

[19] = target: Nuclear receptor subfamily 1 group I member 2 (Homo sapiens) (UniProt O75469); test: CYP3A4 induction through human pregnane X receptor (PXR) by small molecules, qHTS assay (AID 1346984); further: nearly all actives have a fitted effect of over 40% in size
Procedure, shortened: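 HepG2-derived DPX-2 line carrying PXR plus a CYP3A4-promoter luciferase reporter; cells plated 5 hr, compound-exposed 24 hr at 37C. CYP3A4 activity probed with 3uM (final) Luciferin-IPA for 3hr, then luciferase read after One-Glo.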

[20] = target: Nuclear receptor subfamily 1 group I member 2 (Homo sapiens) (UniProt O75469); test: Human pregnane X receptor (PXR) activation by small molecules, qHTS assay (AID 1346985); further: nearly all actives have a fitted effect of over 40% in size
Procedure, shortened: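 DPX-2 cells (HepG2 co-transfected with a PXR response element and a CYP3A4-promoter luciferase construct) were seeded at 2,000 per well, rested 5 hr at 37C, then exposed to DMSO-dissolved compounds for 24 hr. Activation was read as luciferase luminescence.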

Compound | Potency [1] | Potency [2] | Potency [3] | Potency [4] | Potency [5] | Potency [6] | Potency [7] | Potency [8] | outcome [9] | Potency [10] | Potency [11] | Potency [12] | Potency [13] | Potency [14] | Potency [15] | Potency [16] | Potency [17] | max activation [18] | Potency [19] | outcome [20]
CC1(C)S[C@@H]2[C@H](NC(=O)[C@H](N)c3ccccc3)C(=O)N2[C@H]1C(=O)O | inactive | inactive | inactive | inactive | inactive | inactive | inactive | inactive | inactive | inactive | inactive | inactive | inactive | inactive | inactive | – | – | – | – | –
CN(C)CCOC(C)(c1ccccc1)c1ccccn1 (stereo unspecified) | inactive | inactive | inactive | inactive | inactive | inactive | inactive | inactive | inactive | inactive | inactive | inactive | inactive | inactive | inactive | – | – | – | – | –
CC(O)(P(=O)(O)O)P(=O)(O)O | inactive | inactive | – | – | inactive | inactive | inactive | inactive | inactive | inactive | inactive | inactive | inactive | inactive | inactive | inactive | inactive | -1.65% (inactive) | inactive | inactive
COc1ccc2cc(S(=O)(=O)N[C@H](CC(=O)N[C@H](Cc3ccc(CN4[C@H](C)CCC[C@@H]4C)cc3)C(=O)N(C)C(C)C)c3ccc4c(c3)OCO4)ccc2c1 | 57.9 µM (active) | 36.5 µM (active) | inactive | 57.9 µM (active) | – | 29 µM (active) | – | – | – | 13 µM (active) | 57.9 µM (active) | 51.6 µM (active) | inactive | 29 µM (active) | inactive | – | – | – | – | –
CCCCCCc1ccc(O)cc1O | inactive | inactive | inactive | 27.4 µM (active) and 27.3 µM (active) and 23.7 µM (active) | – | – | inactive | inactive | inactive | inactive | inactive | 61.3 µM (active) and 61.1 µM (active) and 1.19 µM (active) | inactive | inactive | 68.8 µM (active) and inactive | inactive | inactive | -2.3% (inactive) | inactive | inactive
CCCCCCCCCCCC[N+](C)(C)Cc1ccccc1 | inactive | 67.3 µM (active) and 74.5 µM (active) and inactive | – | – | 29.7 µM (active) and 33.5 µM (active) | 8.47 µM (active) and 8.36 µM (active) and 10.6 µM (active) | 48 µM (active) and 33.6 µM (active) and 23.9 µM (active) | 48 µM (active) and 29.9 µM (active) | inactive | 52.8 µM (active) | 67.3 µM (active) and 66.4 µM (active) | 42.4 µM (active) and 33.3 µM (active) and 26.6 µM (active) | inactive | 67.3 µM (active) and 74.5 µM (active) and inactive | inactive | inactive | – | – | – | –
